Laboratory results from ChEMBL document CHEMBL3988442, “University of Dundee, Small-Polar-MMV Screening Library” (2021).
Hit rate of the full screen: of about 66,000 compounds, about 960 (1.5%) showed an effect of 50% or more. For the sample, strong results were picked, then their nearest neighbours and some compounds at random.

System: Trypanosoma brucei
Assay: Trypanosoma brucei 72 hour study
Format: functional, organism-based
Set-up: scale not given: in the data most compounds retested in dose-response had high values

## CC(C)N1CCC(c2nc3ccc(-c4ccnn4C)cn3n2)CC1.O=C(O)C(F)(F)F
30.3 µM, […]
  Percent Effect: -11.51%

## O=C(CC1CCCC1)N1CCC2(CCN2Cc2ccc(F)cc2)C1.O=C(O)C(F)(F)F (configuration not stated)
30.3 µM, […]
  Percent Effect: -0.9298%

## CCc1nnc(CN(C)CC2CCCCC2)o1
30 µM, 30.03 µM
  Percent Effect: -20.72%

## Cc1cnc(C(=O)N2CCc3ncnc(C)c3CC2)cn1
30 µM, 30.03 µM
  Percent Effect: 54.93%

## Cc1ccc(C(=O)N2CCc3ncnc(C)c3CC2)cn1
30 µM, 30.03 µM
  Percent Effect: 1.33%

## Cc1ncnc2c1CCN(C(=O)c1cnccn1)CC2
30.3 µM, […]
  Percent Effect: 17.88%

## CCNC(=O)N(C)C1CCN(Cc2ncc(C)c(OC)c2C)CC1
10 µM
  Percent Effect: -34.27%

## Cc1cc(C(=O)N2CCC3(CC2)CC(c2cccnc2)C(=O)N3)no1.O=C(O)C(F)(F)F (configuration not stated)
30 µM, 30.03 µM
  Percent Effect: -44.38%

## COc1ccc(CCN2CC(NCc3ncc[nH]3)CC2=O)cc1 (configuration not stated)
30 µM, 30.03 µM
  Percent Effect: 64.92%

## Cc1ncc(CNC2CC(=O)N(CCc3ccc(F)cc3)C2)n1C (configuration not stated)
30 µM, 30.03 µM
  Percent Effect: 23.38%

## O=C1CC(NCc2ccncc2)CN1CCc1cccc(Cl)c1 (configuration not stated)
30 µM, 30.03 µM
  Percent Effect: -25.97%

## O=C1CC(NCc2ccccn2)CN1CCc1ccc(F)cc1 (configuration not stated)
30 µM, 30.03 µM
  Percent Effect: 2.338%

## O=C1CC(NCc2ncc[nH]2)CN1CCc1cccc(Cl)c1 (configuration not stated)
30 µM, 30.03 µM
  Percent Effect: 84.65%

## Cc1nc[nH]c1CNC1CC(=O)N(CCc2cccc(Cl)c2)C1 (configuration not stated)
30 µM, 30.03 µM
  Percent Effect: -48.22%

## CCN1CCN(C(C)CNC(=O)Nc2nc3ccccc3s2)CC1 (configuration not stated)
30.3 µM, […]
  Percent Effect: 21.11%

## Fc1ccc(CN2CCc3ncnc(C4CC4)c3CC2)cc1.O=C(O)C(F)(F)F
30 µM, 30.03 µM
  Percent Effect: -12.14%

## Cc1ccc(O)c(-c2cc(NCCO)nc3[nH]ccc23)c1
30 µM, 30.03 µM
  Percent Effect: -9.914%

## CC(=O)N1[C@H](CN(C)C)C[C@@H]2CN(C(=O)c3occc3C)CC[C@@H]21.O=C(O)C(F)(F)F
30.3 µM, […]
  Percent Effect: -4.239%

## O=C(O)C(F)(F)F.O=S(=O)(C1CC1)N1CCO[C@H]2[C@@H](Oc3ncccc3F)CC[C@@H]21
30.3 µM, […]
  Percent Effect: -15.89%

## CC(C)c1cn(CC(=O)NC2CC(=O)N(CCc3ccccc3)C2)nn1 (configuration not stated)
30.3 µM, […]
  Percent Effect: -9.844%

## CCN(Cc1noc(CC(C)C)n1)Cc1ccccc1C
30.3 µM, […]
  Percent Effect: 13.68%

## CCN(Cc1noc(CC(C)C)n1)Cc1ccccc1C(=O)O
30.3 µM, […]
  Percent Effect: 12.17%

## CCN(Cc1noc(CC(C)C)n1)Cc1ccccc1Cl
30.3 µM, […]
  Percent Effect: 100%

## COc1cccc(CN2CCCC(c3nn(C)c4nccnc34)C2)c1.Cl (configuration not stated)
30.3 µM, […]
  Percent Effect: -9.344%

## Cc1cnc(CN2C[C@H]3C[C@H](Oc4ccccc4)C[C@H]3C2)cn1
30.3 µM, […]
  Percent Effect: -12.87%

## Cc1nc(COCc2cnc3n2CCN(CC2CCC2)C3C)cs1.O=C(O)C(F)(F)F (configuration not stated)
30 µM, 30.03 µM
  Percent Effect: 77.97%

## Cc1nc(COCc2cnc3n2CCN(C2CCC2)C3C)cs1.O=C(O)C(F)(F)F (configuration not stated)
30 µM, 30.03 µM
  Percent Effect: -3.887%

## Cc1nc(COCc2cnc3n2CCN(C)C3C)cs1.O=C(O)C(F)(F)F (configuration not stated)
30.3 µM, […]
  Percent Effect: 14.84%

## O=C(NCc1ccco1)[C@H]1C[C@@H]2CCN(c3cccc(F)c3)C[C@H]2O1.O=C(O)C(F)(F)F
30.3 µM, […]
  Percent Effect: 0.588%

## CCCOC1CCCN(Cc2nc(-c3ccc(F)cc3F)oc2C)C1 (configuration not stated)
30.3 µM, […]
  Percent Effect: 19.33%

## COc1ccc(-c2nc(CN3CCCC(OC)C3)c(C)o2)c(F)c1 (configuration not stated)
30.3 µM, […]
  Percent Effect: 99.32%

## COCc1ncn(Cc2nc(-c3ccc(OC)cc3F)oc2C)n1
30.3 µM, […]
  Percent Effect: -22.44%

## Cc1nnc(CN2C[C@H]3CC[C@@H]2CN(C2Cc4ccccc4C2)C3)o1
30 µM, 30.03 µM
  Percent Effect: 19.71%

## COCC1N(C(=O)c2ccco2)[C@H]2CC[C@]1(O)CC2 (some centres not stated)
30.3 µM, […]
  Percent Effect: -31.26%

## O=C(NCC1CC1)[C@H]1C[C@@H]2CN(S(=O)(=O)Cc3ccccc3)C[C@H]1O2
30 µM, 30.03 µM
  Percent Effect: -18.74%

## O=C(NC1CCCCC1)NC1CCCc2c1cnn2CCO (configuration not stated)
30 µM, 30.03 µM
  Percent Effect: 61.21%

## O=C(NCC1CCCCC1)NC1CCCc2c1cnn2CCO (configuration not stated)
30 µM, 30.03 µM
  Percent Effect: -28.76%

## O=C(NCC(F)(F)F)NC1CCCc2c1cnn2CCO (configuration not stated)
30 µM, 30.03 µM
  Percent Effect: 3.56%

## COc1ccc(CN2CCc3ncnc(C4CC4)c3CC2)cc1.O=C(O)C(F)(F)F
30 µM, 30.03 µM
  Percent Effect: -6.255%

## Cc1nc(C)n(CC2CCCCN2Cc2nc3ccccc3o2)n1 (configuration not stated)
30.3 µM, […]
  Percent Effect: -29.61%
10 mM, 10 mM as filed; unlikely as a test dose
  Percent Effect: -25.93%

## Cc1cc(N2CCCC(O)(CN(C)C)C2)c2cc3c(cc2n1)OCO3 (configuration not stated)
30 µM, 30.03 µM
  Percent Effect: 17.65%

## Cc1cc(N2CCC(O)(CN(C)C)C2)c2cc3c(cc2n1)OCO3 (configuration not stated)
30 µM, 30.03 µM
  Percent Effect: 101.2%

## Cc1cc(N2CCCC3(CN(C)C(=O)O3)C2)c2cc3c(cc2n1)OCO3 (configuration not stated)
30 µM, 30.03 µM
  Percent Effect: -17.57%

## CN(C)C[C@H]1OC[C@@H]2CCN(S(=O)(=O)c3ccc(F)cc3)C[C@@H]21.O=C(O)C(F)(F)F
30 µM, 30.03 µM
  Percent Effect: -20.07%

## Cn1cncc1CN1CCC2(CC1)COCCN(S(C)(=O)=O)C2.O=C(O)C(F)(F)F
30.3 µM, […]
  Percent Effect: -5.891%

## CC(C)C[C@H](N)C(=O)N1CC2(CCNCC2)c2cc(Cl)ccc21.Cl.Cl
30.3 µM, […]
  Percent Effect: 46.04%
